Test [1] addresses T1, Protein deacetylase HDAC6 (Homo sapiens) (UniProt Q9UBN7).
T1 sequence (whole entry): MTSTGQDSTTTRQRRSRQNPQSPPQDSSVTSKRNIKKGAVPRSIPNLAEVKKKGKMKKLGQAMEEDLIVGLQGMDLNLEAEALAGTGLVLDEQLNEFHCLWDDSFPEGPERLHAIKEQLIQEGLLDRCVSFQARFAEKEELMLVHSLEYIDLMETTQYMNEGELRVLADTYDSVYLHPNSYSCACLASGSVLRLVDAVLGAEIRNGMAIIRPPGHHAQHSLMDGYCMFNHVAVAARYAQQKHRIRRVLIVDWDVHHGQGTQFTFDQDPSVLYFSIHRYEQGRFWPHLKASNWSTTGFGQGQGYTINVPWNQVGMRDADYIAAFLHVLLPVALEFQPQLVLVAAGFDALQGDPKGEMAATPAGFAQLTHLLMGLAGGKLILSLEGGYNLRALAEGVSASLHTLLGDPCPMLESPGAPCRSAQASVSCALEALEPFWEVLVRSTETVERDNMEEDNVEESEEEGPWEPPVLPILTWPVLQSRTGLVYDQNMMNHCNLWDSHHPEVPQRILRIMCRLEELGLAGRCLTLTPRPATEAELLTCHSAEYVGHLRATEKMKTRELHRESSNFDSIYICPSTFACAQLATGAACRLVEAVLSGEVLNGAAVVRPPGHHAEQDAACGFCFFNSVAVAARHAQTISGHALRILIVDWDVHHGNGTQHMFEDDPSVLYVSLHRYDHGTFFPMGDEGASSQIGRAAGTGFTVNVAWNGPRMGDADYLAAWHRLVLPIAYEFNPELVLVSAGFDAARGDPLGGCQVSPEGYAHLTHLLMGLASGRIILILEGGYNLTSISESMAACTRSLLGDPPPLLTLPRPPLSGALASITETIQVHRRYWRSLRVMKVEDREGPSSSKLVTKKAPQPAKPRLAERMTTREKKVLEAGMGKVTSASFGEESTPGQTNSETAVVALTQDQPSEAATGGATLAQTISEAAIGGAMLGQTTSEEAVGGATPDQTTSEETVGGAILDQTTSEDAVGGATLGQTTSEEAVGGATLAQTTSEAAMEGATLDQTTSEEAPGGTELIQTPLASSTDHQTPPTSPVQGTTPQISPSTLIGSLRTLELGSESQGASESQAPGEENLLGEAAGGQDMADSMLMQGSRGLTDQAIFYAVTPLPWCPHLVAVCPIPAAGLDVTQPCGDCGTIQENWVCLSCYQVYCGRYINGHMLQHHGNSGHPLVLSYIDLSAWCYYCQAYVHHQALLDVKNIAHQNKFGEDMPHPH
The conditions noted are these: at 10 µM.

Test [2] deals with Protein deacetylase HDAC6 (Homo sapiens) (UniProt Q9UBN7). The conditions noted are these: at 10 µM. The source holds these as a separate data set.

Hit rate of the full screen: of about 5,600 compounds, about 390 (7%) showed an effect of 50% or more. The sample holds strong results, similar compounds and a random draw of the others, so the mix is not that of the screen.

With `C[C@@H](N[C@H]1CCCC[C@@H]1NC(=O)c1ccc(Cl)cc1)c1cccc2ccccc12`, the inhibition in test [1] is 18.9%.
On the same count and under the same terms, under `NC(=O)c1nc(Nc2ccccc2)sc1NC(=O)C1CCCCC1` stands 11.1%.
Still for that read-out and setting: under `O=C(O)Cc1ccc(OCc2ccccc2)c(Cl)c1` stands -0.75%; under `O=C(O)Cc1ccc2c(c1)C(=O)c1ccccc1CO2`, 75%; under `O[AsH]O[AsH]O` (centres undefined), -5.16%.
On the same count and under the same terms, as for `COC(=O)C[C@@](O)(CCC(C)(C)O)C(=O)O[C@@H]1C(OC)=C[C@]23CCCN2CCc2cc4c(cc2[C@@H]13)OCO4`, the figure is -1.89%; as for `CC(OC(=O)NCC1(CC(=O)O)CCCCC1)OC(=O)C(C)C` (centres undefined), 3.02%; as for `Cc1cc(Nc2ncnc3ccc(NC4=NC(C)(C)CO4)cc23)ccc1Oc1ccn2ncnc2c1`, -3.24%.
For the molecule `CC(C)c1cnn2c(NCc3ccccc3)cc(NCCCCCCN)nc12`, in test [1], the inhibition amounted to 61.1%.
On the same count and under the same terms, under `CCCCCCCCCCCCCCCc1cccc(OCC(=O)NCCO)c1` stands -3.57%.
`c1ccc(C2(c3ccccc3)CC2=C2NCCN2)cc1`: in test [1], the inhibition was found to be 17%.
Same read-out and setting: under `O=C(NCC1CCOCC1)c1cnc(Nc2ccc(Cl)cc2Cl)nc1C(F)(F)F` stands -5.57%; under `CC1=CC(=C(c2ccc(N)cc2)c2ccc(N)cc2)C=CC1=N`, 57.5%.
Same read-out and setting: under `C[C@H]1CN(Cc2ccc(CC(=O)N3CCC(Nc4cccc(F)c4)CC3)cc2)CCN1` stands 44.9%; under `CCCN(CCC)C(=O)C(CCC(=O)OCCCN1CCN(CCOC(=O)Cc2c(C)n(C(=O)c3ccc(Cl)cc3)c3ccc(OC)cc23)CC1)NC(=O)c1ccccc1` (centres undefined), -4.35%; under `CC1(C)CCC(C)(C)c2cc(Cn3cccn3)c(/C=C/c3ccc(C(=O)O)cc3)cc21`, -7.51%.
Turning to `C#CCC(Cc1cnc2nc(N)nc(N)c2n1)c1ccc(C(=O)N[C@@H](CCC(=O)O)C(=O)O)cc1` (some centres undefined), in test [1], the inhibition was determined as 30%.
On the same count and under the same terms, as for `CC(=O)N1CCC(NC(=O)c2ccc(F)cc2)CC1`, the figure is 13.7%; as for `COc1cc(N2CCN(C)CC2)ccc1Nc1ncc2c(n1)N(C)c1ccccc1C(=O)N2C`, 0.79%; as for `O=C(CC1CC(c2ccc(F)cc2F)=NO1)N1CCOCC1` (racemic), 99.4%.
Same read-out and setting: under `NC(=O)Cc1cccc(C(=O)c2ccccc2)c1N` stands 48.4%; under `CNC(=O)c1ccccc1Nc1nc(Nc2ccc3c(c2OC)CCC[C@H](N2CCN(CCO)CC2)C3)ncc1Cl`, 11.5%.
On the same count and under the same terms, under `CC1(C)[C@H]2CC[C@@]1(C)[C@H](O)[C@@H]2O` (racemic) stands 31.2%.
Regarding MERBROMIN, CHEMBL3833381, the inhibition in test [2] was found to be 65.3%.
Consider `O=C(Nc1cnc(Cl)nc1)c1ccc(F)c(F)c1`, for which the inhibition in test [1] was found to be 8.67%.
In the case of `CN1CC[C@@]2(C)c3cc(OC(=O)Nc4ccccc4)ccc3N(C)[C@@H]12`, in test [1], the inhibition is 54%.
As for `CN1CC[C@@H](NC(=O)Nc2ccc(C#N)cc2)C[C@@H]1c1nc2ccccc2[nH]1`, the inhibition in test [1] was found to be -9.46%.
Same read-out and setting: as for `CC(=O)N[C@H](C=O)[C@@H](O)[C@H](O)[C@H](O)CO`, the figure is 19.4%.
For the molecule `CN1[C@@H]2C[C@@H](O)C[C@H]1[C@@H]1O[C@@H]12`, in test [1], the inhibition stood at 91.4%.
For `CCN1CCN(Cc2ccc(C(=O)Nc3ccc(C)c(Oc4ccc5c(c4)CC(=O)N5)c3)cc2C(F)(F)F)CC1`, the inhibition in test [1] is 42.8%.
For the molecule `Cn1c(C#N)ccc1-c1ccc2c(c1)C(C)(C)OC(=S)N2`, the inhibition in test [1] was 12.5%.
The same measure, in the same setting: under `C[C@]12C=CC(=O)N[C@@H]1CC[C@@H]1[C@@H]2CC[C@]2(C)[C@@H](C(=O)Nc3cc(C(F)(F)F)ccc3C(F)(F)F)CC[C@@H]12` stands 34.1%.
Still for that read-out and setting: under `CN1CCN(c2ccc3ccccc3n2)CC1` stands 44.6%; under `CC(C)C(=O)SCCCCC[C@H](NC(=O)OC(C)(C)C)C(=O)NC12CC3CC(CC(C3)C1)C2`, 52%; under `CON(C)C(=O)[C@H](O)[C@H](Cc1ccccc1)NC(=O)c1cc2cc(Cl)ccc2[nH]1`, 5.68%.
On the same count and under the same terms, as for `CC1(C)S[C@@H]2[C@H](NC(=O)[C@H](NC(=O)N3CCNC3=O)c3ccccc3)C(=O)N2[C@H]1C(=O)O`, the figure is 13.9%; as for `CN1CCC(c2c[nH]c3ccc(O)cc23)CC1`, 5.85%; as for `CCOC(=O)[C@@H](C)Oc1ccc(Oc2nc3ccc(Cl)cc3o2)cc1`, 14.5%.
`CC(C)[C@@H]1C(=O)N(S(C)(=O)=O)[C@@H]2CCN(C(=O)/C=C/CN3CCCCC3)[C@H]21`: the inhibition in test [1] is -9.25%.
Same read-out and setting: as for `CCCCC(F)(F)[C@@]1(O)CC[C@H]2[C@@H](CC(=O)[C@@H]2CCCCCCC(=O)O)O1`, the figure is 26.8%; as for `CC(C)(C)C#Cc1cc(N(C(=O)[C@H]2CC[C@H](C)CC2)[C@H]2CC[C@@H](O)CC2)c(C(=O)O)s1`, 26.8%; as for `CC(=O)N[C@H]1[C@@H](OC(C)C)O[C@H](COC(C)=O)[C@@H](OC(C)=O)[C@@H]1OC(C)=O`, -0.18%.
On the same count and under the same terms, under `c1cc(Nc2cc(C3CC3)n[nH]2)nc(Nc2ccc3[nH]cnc3c2)n1` stands 77.3%; under `NC/C(=C/F)CCc1ccc(F)cc1`, 46.9%.
For the molecule `CCOc1ccc(/C=C2\NCCc3cc(OCC)c(OCC)cc32)cc1OCC`, in test [1], the inhibition was 7.94%.
Turning to `CCn1c(O)nnc1-c1ccc(Cl)cc1`, the inhibition in test [1] is 4.14%.
On the same count and under the same terms, under `COC1[C@@H](O)[C@@H](O)C(O)[C@H](O)[C@H]1O` (some centres undefined) stands -3.32%; under `COc1ccccc1OC(=O)CNC(=O)Cc1ccc(C(=O)c2ccc(C)cc2)n1C`, 27.4%; under `CCOC(=O)[C@@](C)(N)Cc1ccc(O)c(O)c1`, 35%.

(Values after ChEMBL document CHEMBL4808148, “HDAC6 screening dataset using tau-based substrate in an enzymatic assay yields selective inhibitors and activators” (2021).)
